Rows were chosen to be rich in hits. Some 3.2% of all compounds tested hit in one or more screens of this group.
PGC1a acetyl inh: modulators of PGC1a acetylation; U2OS PGC1a acetylation, AlphaScreen anti-acetyl-lysine; with virally co-expressed GCN5 acetyltransferase; 0.17% of 350,000 active; inhibition, % at 15.6 µM; AID 651687;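 active = every replicate shows inhibition of at least 40%; inconclusive = mean inhibition at least 40% but some replicate below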
DENV2 CPE rescue: DENV2-induced cell death inhibition. 1.7% of 350,000 active. DENV2-infected cells, cytopathic effect rescue, plate reader. CPE inhibition, % at 9.99 µM; in the data active = CPE inhibition above about 20%, passing the limit was not always enough; inconclusive = no clear call, values can overlap the other calls; tested in BHK-21 cells
ERAP1 inh: inhibitors of human ERAP1 aminopeptidase; Q9NZ08; recombinant ERAP1, Leu-AMC fluorescence, 60 min; inhibition, % at 10.7 µM; 0.15% of 340,000 active; AID 652197;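 active = mean replicate inhibition of at least 30%, or all replicates individually reaching that 30% level; inactive = mean below 30% and not every replicate reaching it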
Target sequence (Q9NZ08 whole entry, looked up): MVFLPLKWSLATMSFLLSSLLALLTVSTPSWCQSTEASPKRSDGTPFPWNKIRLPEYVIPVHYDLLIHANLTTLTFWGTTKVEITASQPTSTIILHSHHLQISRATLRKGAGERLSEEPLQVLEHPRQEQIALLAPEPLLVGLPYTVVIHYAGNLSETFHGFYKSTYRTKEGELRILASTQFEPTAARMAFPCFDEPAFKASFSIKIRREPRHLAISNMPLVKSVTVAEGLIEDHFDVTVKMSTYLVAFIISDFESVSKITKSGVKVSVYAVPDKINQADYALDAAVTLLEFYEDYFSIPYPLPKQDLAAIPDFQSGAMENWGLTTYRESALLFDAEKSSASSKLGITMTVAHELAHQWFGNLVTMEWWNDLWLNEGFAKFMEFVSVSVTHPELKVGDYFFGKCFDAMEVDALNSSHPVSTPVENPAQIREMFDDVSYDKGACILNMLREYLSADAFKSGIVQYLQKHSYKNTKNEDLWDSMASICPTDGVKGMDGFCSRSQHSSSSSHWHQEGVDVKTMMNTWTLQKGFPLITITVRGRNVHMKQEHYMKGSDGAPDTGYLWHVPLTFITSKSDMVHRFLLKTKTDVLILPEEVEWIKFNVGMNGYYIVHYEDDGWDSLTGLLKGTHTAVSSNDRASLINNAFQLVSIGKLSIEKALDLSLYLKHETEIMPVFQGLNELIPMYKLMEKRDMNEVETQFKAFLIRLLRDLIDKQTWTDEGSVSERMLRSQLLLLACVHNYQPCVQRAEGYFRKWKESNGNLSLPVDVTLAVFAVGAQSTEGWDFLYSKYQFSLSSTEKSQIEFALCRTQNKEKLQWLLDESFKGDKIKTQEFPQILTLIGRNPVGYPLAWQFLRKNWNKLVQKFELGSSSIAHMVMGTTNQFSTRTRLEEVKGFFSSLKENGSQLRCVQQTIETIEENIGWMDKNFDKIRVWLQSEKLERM
rRNA inh HTS: selective bacterial rRNA inhibition in E. coli; AID 720706; E. coli WT GFP vs humanized-ribosome RFP mutants, fluorescence, 24 h; hits give low values; DMSO median 0, no signal -100; 1.6% of 350,000 active; GFP signal change (wild-type ribosome), % (test concentration not listed);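 active = significant combined selectivity score with lowered wild-type GFP, culture density cut under 30%, mutant RFP and density less affected; inactive = any of these conditions unmet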
CaV13 FRET inh: Primary screen for inhibitors of IQ motif and Ca2+-dependent inactivation inhibitor domain binding in CACNA1D, Förster resonance energy transfer in living cells, …. HEK cells, CFP/YFP FRET ICDI-IQ, plate reader, 10 min; percent FRET-ratio fall versus neutral wells. inhibition, % at 12.3 µM. 0.098% of 340,000 active;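 active = mean replicate inhibition of at least 30% and at least 1% of replicates passing that level; inconclusive = only one of the two criteria is met; inactive = neither criterion is met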
GSIS activator: primary screen for activators of insulin secretion dependent on glucose, INS-1E cells, GLuc reporter luminescence; INS-1E GLuc reporter insulin secretion, 2-3 h; activation, % at 16.6 µM; 0.61% of 370,000 active; AID 743287;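 active = lowest replicate activation of at least 40%, so every replicate reaches that level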
Each line names hits and unclear results; the compound was inactive in the other large screens; ! = not confirmed by another sample.

c1ccc(-c2nnc3n2-c2ccccc2SC3)cc1	GSIS activator 58.0 (no result: PGC1a acetyl inh)
COc1ccc(NC(=O)Nc2ccc3c(c2)C(=O)N([C@@H](C)CO)C[C@H](C)[C@@H](CN(C)S(=O)(=O)c2ccccc2)O3)cc1	none (no result: CaV13 FRET inh)
COc1ccccc1NC(=O)N[C@H]1C=C[C@@H](CC(=O)N2CCC(Cc3ccccc3)CC2)O[C@@H]1CO	none (no result: CaV13 FRET inh)
O/N=C/c1ccnc(SCc2ccccc2)n1	rRNA inh HTS -16 (no result: PGC1a acetyl inh)
Cc1ccccc1S(=O)(=O)N1[C@@H]2CNC[C@H]1C2c1ccc(/C=C/c2ccccc2)cc1 (stereo not given in full)	DENV2 CPE rescue 25! (no result: CaV13 FRET inh)
CCN(CC)CCOC(=O)c1ccc(NC(=O)CCCN2C(=O)/C(=C\c3cccs3)SC2=S)cc1	rRNA inh HTS -27
CNC(=O)C[C@@H]1CC[C@@H]2[C@H](COC[C@@H](O)CN2C(=O)Nc2cccc(OC)c2)O1	none (no result: CaV13 FRET inh)
Cc1nnc(NC(=O)CSc2ncc(-c3ccccc3)[nH]2)s1	PGC1a acetyl inh 88.3
C[C@@H]1CN([C@H](C)CO)C(=O)c2cc(C#Cc3ccccc3)cnc2O[C@H]1CN(C)C(=O)CCN1CCCCC1	DENV2 CPE rescue 26 (no result: CaV13 FRET inh)
NC(=O)CC(NC(=O)Cc1cccc2ccccc12)c1ccc(N2CCC(N3CCCCC3)CC2)c([N+](=O)[O-])c1 (stereo not given)	DENV2 CPE rescue 23.4
COc1ccc(S(=O)(=O)N2CC(=O)Nc3ccccc32)cc1Cl	rRNA inh HTS -33
Cc1ccccc1OCC(=O)OCC(=O)N1CCCc2ccccc21	none
C[C@H](CO)N1C[C@H](C)[C@@H](CN(C)C(=O)c2ccc(F)cc2)OCc2ccccc2-c2ccccc2C1=O	none (no result: CaV13 FRET inh)
COc1ccccc1-n1cnc2cc(NCc3ccccc3O)ccc21	rRNA inh HTS -18
O=C(NCc1ccccc1)c1ccc(Br)cc1[N+](=O)[O-]	none (no result: rRNA inh HTS, CaV13 FRET inh, GSIS activator)
CCC(=O)Nc1ccc2c(c1)C(=O)N(C)C[C@@H](OC)[C@H](C)CN(Cc1nccs1)[C@@H](C)CO2	none (no result: DENV2 CPE rescue, ERAP1 inh, CaV13 FRET inh)
COc1ccc(NC(=O)Nc2cccc3c2O[C@H](CN(C)Cc2ccc(C(=O)Nc4ccccc4N)cc2)[C@@H](C)CN([C@@H](C)CO)C3=O)cc1	none (no result: CaV13 FRET inh)
CCNC(=O)C[C@H]1C=C[C@@H](NC(=O)C2CCC2)[C@H](CO)O1	none (no result: rRNA inh HTS, CaV13 FRET inh, GSIS activator)
COc1cccc(CSc2nnc(C(F)(F)F)n2Cc2ccc(F)cc2)c1	none (no result: PGC1a acetyl inh)
CC=Cc1ccc2n(c1=O)C[C@@H]1[C@@H](CO)[C@H](C(=O)NCC)[C@H]2N1Cc1ccccc1 (mixture of isomers)	DENV2 CPE rescue inconclusive (no result: PGC1a acetyl inh, CaV13 FRET inh)
C[C@@H]1CN([C@H](C)CO)C(=O)c2cc(NS(=O)(=O)c3ccccc3)ccc2O[C@@H](C)CCCCO[C@H]1CN(C)Cc1ccc(Cl)c(Cl)c1	DENV2 CPE rescue 23 (no result: CaV13 FRET inh)
O=C(Nc1cccc(C(=O)O)c1)/C(=C\c1ccccc1)NC(=O)c1ccco1	DENV2 CPE rescue 27
CS(=O)(=O)NCCSCc1ccc(Cl)cc1	none (no result: DENV2 CPE rescue, ERAP1 inh, rRNA inh HTS, GSIS activator)
O=C1C=CC(c2c[nH]c3ccccc23)CC1 (stereo not given)	rRNA inh HTS -14 (no result: PGC1a acetyl inh)
COc1ccc(CNC(=O)[C@@H](NC(=O)C2CCN(S(=O)(=O)c3ccccc3)CC2)C(C)C)cc1	none
C[C@@H]1CN([C@H](C)CO)C(=O)c2cc(-c3ccccc3)cnc2O[C@H]1CN(C)C(=O)Cc1ccccc1	none (no result: CaV13 FRET inh)
C[C@H](CO)N1C[C@H](C)[C@@H](CN(C)C(=O)Nc2ccc3c(c2)OCO3)Oc2ccc(NC(=O)Nc3ccc(F)cc3)cc2CC1=O	DENV2 CPE rescue 23.3 (no result: CaV13 FRET inh)
CCCN(C)C[C@@H]1OCCCC[C@H](C)Oc2ccc(NC(=O)Nc3ccc4c(c3)OCO4)cc2C(=O)N([C@H](C)CO)C[C@@H]1C	none (no result: DENV2 CPE rescue, ERAP1 inh, CaV13 FRET inh)
C[C@@H]1CN([C@H](C)CO)C(=O)c2cc(NC(=O)CCCN(C)C)ccc2O[C@@H]1CN(C)S(=O)(=O)c1cccs1	none (no result: CaV13 FRET inh)
Cc1ccccc1OCCNC(=O)c1ccccc1Sc1ccccc1C#N	none (no result: DENV2 CPE rescue, ERAP1 inh, rRNA inh HTS, GSIS activator)
C=CC[C@@H](CC(=O)NCCO)C(=O)N[C@@H](C)COC(=O)[C@H](CC=C)CC(=O)OC(C)(C)C	DENV2 CPE rescue 46 (no result: PGC1a acetyl inh)
C[C@@H]1CCCCO[C@@H](CN(C)S(=O)(=O)c2ccccc2)[C@H](C)CN([C@@H](C)CO)C(=O)c2cc(NC(=O)Nc3cccc4ccccc34)ccc2O1	none (no result: CaV13 FRET inh)
Cc1nn(-c2ccccc2)c2c1C1(C(=O)N(C)c3ccccc31)C(C#N)=C(N)O2 (stereo not given)	none (no result: PGC1a acetyl inh, DENV2 CPE rescue, ERAP1 inh, rRNA inh HTS, GSIS activator)
CC=Cc1ccc2n(c1=O)C[C@H]1[C@H](CO)[C@@H](C(=O)N3CCC(Cc4ccccc4)CC3)N(C)[C@@H]21 (mixture of isomers)	none (no result: PGC1a acetyl inh, DENV2 CPE rescue, ERAP1 inh, CaV13 FRET inh)
COc1ccc(C(=O)NC(=S)N(C)C2CCCCC2)cc1	none
C[C@H]1C[C@H]2[C@@H]3CCC4=CC(=O)C=C[C@]4(C)[C@@]3(F)[C@@H](O)C[C@]2(C)[C@@]1(O)C(=O)CO	none (no result: rRNA inh HTS)
Cc1ccccc1Oc1ccc(-c2nc(N)nc(N)n2)cc1	none (no result: DENV2 CPE rescue, ERAP1 inh, rRNA inh HTS, GSIS activator)
C[C@@H]1CCCCO[C@@H](CN(C)C(=O)c2ccccc2)[C@@H](C)CN([C@H](C)CO)C(=O)c2cc(NC(=O)CCCCCC(=O)Nc3ccccc3N)ccc2O1	none (no result: CaV13 FRET inh)
Cc1cc(NC(=O)CCCN2C(=O)/C(=C\c3cccs3)SC2=S)no1	GSIS activator 54 (no result: DENV2 CPE rescue, ERAP1 inh, rRNA inh HTS)
Cc1ccc(S(=O)(=O)Nc2ccc3c(c2)C(=O)N([C@H](C)CO)C[C@H](C)[C@@H](CN(C)C)OCCCC[C@H](C)O3)cc1	none (no result: DENV2 CPE rescue, ERAP1 inh, CaV13 FRET inh)
CCCNC(=O)N1[C@@H]2CN(C(=O)NC(C)C)c3ccccc3[C@@H]2[C@@H]1CO	none (no result: CaV13 FRET inh)
CCC(=O)OCCNc1cc(Sc2nccn2C)c2nonc2c1[N+](=O)[O-]	GSIS activator 111 (no result: PGC1a acetyl inh, DENV2 CPE rescue, ERAP1 inh, rRNA inh HTS)
O=[N+]([O-])c1ccc(-c2nc(NCC3CCCO3)c3ccccc3n2)cc1 (stereo not given)	GSIS activator 43.6 (no result: PGC1a acetyl inh)
COc1nc(N2CCOCC2)nc(-n2cccc2)n1	GSIS activator 57 (no result: PGC1a acetyl inh, DENV2 CPE rescue)
CC(C)NC(=O)Nc1ccc2c(c1)C(=O)N([C@H](C)CO)C[C@@H](C)[C@@H](CN(C)C(=O)Nc1ccc3c(c1)OCO3)O2	DENV2 CPE rescue 25 (no result: CaV13 FRET inh)
O=C(NN=Cc1ccc(O)cc1)c1ccccc1NS(=O)(=O)c1cccs1	rRNA inh HTS -37.2
O=C(C1CCC1)N1C[C@H]2[C@@H](c3ccccc31)[C@H](CO)N2C(=O)Cc1ccccn1	DENV2 CPE rescue 33 (no result: CaV13 FRET inh)
COc1ccc([Si](C)(C)[C@@H]2[C@@H](CC(=O)N3Cc4ccccc4C[C@H]3CO)O[C@]3(C(=O)N(Cc4ccc(I)cc4)c4ccccc43)[C@H]2C)cc1	none (no result: PGC1a acetyl inh, rRNA inh HTS, CaV13 FRET inh, GSIS activator)
CCC(=O)Nc1ccc2c(c1)OC[C@@H](C)N(Cc1cncnc1)C[C@@H](C)[C@H](OC)CN(C)C2=O	none (no result: CaV13 FRET inh)
C[C@H](CO)N1C[C@H](C)[C@H](CN(C)Cc2ccncc2)Oc2cc(C#CC(C)(C)O)ccc2S1(=O)=O	none (no result: CaV13 FRET inh)
